WRN inhibitor = WRN helicase (human) inhibition | Q14191 | WRN helicase unwinding, fluorescent forked duplex, kinetic | Potency, µM (doses to about 114 µM), actives largely listed as inhibitors | 360,000 tested, 0.46% active | AID 651768; also: nearly all actives have a fitted effect of over 55% in size
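Screening of the MLSMR collection measured strand separation of a quenched forked DNA duplex (100 nM) by 20 nM WRN with 2 mM ATP, all final. Compounds were preincubated with enzyme 15 min at room temperature.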
Pol kappa inh = inhibitors of human DNA polymerase kappa. 400,000 tested, 0.53% active. purified Pol kappa, fluorescent DNA synthesis assay, 10 min. Potency, µM (doses to about 107 µM), hits mostly inhibitors. AID 588579
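Inhibition of 10 nM Pol kappa is measured by a fluorescent read-out at 0 and 10 min following addition of 50 nM substrate (final), with a 15-min room-temperature compound preincubation.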
Pol iota inh = blocks human DNA polymerase iota activity; Q9UNA4; Pol iota fluorescent replication assay, 10 min; Potency, µM (titrated, usually from 115 µM), actives largely listed as inhibitors; 390,000 tested, 1% active; AID 588590
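Pol iota at 10 nM preincubated 15 min with compounds at room temperature; reaction started with fluorescent substrate, 50 nM final. Fluorescence read kinetically at 0 and 10 min; buffer-only wells as negative control.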
POLB inh = DNA polymerase beta (human) inhibition | Potency, µM (series often up to 114 µM), usual class: inhibitors | P06746 | Pol beta primer extension/strand displacement, fluorescence kinetic | 340,000 tested, 1.3% active | AID 485314
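Curves were derived by four-parameter Hill fits of normalized qHTS data. The kinetic fluorescent primer-extension read was taken at 0 and 10 min after 50 nM substrate, following a 15 min room-temperature preincubation of 10 nM enzyme with compounds.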
PI5P4K alpha inh = blocks human PI5P4K alpha kinase activity | 330,000 tested, 1.2% active | P48426 | max response, % | PI5P4Kalpha enzyme, ADP-Glo luminescence, 60 min; hits give low values; active = max response of -50% or lower; inconclusive = between -30% and -50%; inactive = -30% or higher; also: value at the top dose of about 77 µM
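Compounds were pin-transferred onto PI5P4Kalpha and substrate in HEPES pH 7.4 buffer with EGTA, CHAPS and 5% DMSO. ATP (5 microM final) started the reaction, which ran 60 minutes at room temperature before ADP-Glo detection.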
POLH inh = blocks human DNA polymerase eta activity; 390,000 tested, 1.2% active; Potency, µM (highest dose often 114 µM), most hits filed as inhibitors; Q9Y253; recombinant Pol eta, fluorescent DNA replication assay
Target sequence (Q9Y253 whole entry, looked up): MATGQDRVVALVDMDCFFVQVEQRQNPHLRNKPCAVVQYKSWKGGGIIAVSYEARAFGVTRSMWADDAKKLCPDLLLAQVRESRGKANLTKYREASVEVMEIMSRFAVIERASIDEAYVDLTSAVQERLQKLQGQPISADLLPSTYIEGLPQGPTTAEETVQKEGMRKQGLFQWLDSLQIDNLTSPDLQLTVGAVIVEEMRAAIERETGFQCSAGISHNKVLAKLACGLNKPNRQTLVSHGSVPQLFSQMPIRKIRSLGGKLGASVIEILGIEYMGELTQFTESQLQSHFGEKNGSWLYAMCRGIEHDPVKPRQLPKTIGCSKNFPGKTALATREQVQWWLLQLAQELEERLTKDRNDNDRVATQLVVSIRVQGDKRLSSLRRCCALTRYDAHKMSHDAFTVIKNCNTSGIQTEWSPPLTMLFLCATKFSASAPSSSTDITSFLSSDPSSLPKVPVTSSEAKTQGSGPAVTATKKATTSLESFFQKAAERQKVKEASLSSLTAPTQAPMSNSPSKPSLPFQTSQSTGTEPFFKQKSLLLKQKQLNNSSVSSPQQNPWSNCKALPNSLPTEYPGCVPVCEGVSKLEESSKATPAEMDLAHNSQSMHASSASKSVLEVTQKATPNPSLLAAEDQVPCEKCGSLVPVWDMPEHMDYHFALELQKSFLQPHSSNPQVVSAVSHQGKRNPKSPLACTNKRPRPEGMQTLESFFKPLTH
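Pol eta (10 nM) was preincubated with compounds for 15 min at room temperature, after which fluorescent replication substrate (50 nM final) was added to start the reaction. Fluorescence was read kinetically at 0 and 10 min.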
Large screens that a line does not name were inactive. An excerpt weighted towards active compounds, which were near 2.8% of everything screened. Unless noted, calls follow the shape of the dose curve; as a rule, active = well fitted curve in the direction sought with a large enough effect; inconclusive = small, poorly fitted or top-dose-only effect, or another doubt; inactive = no such curve, though single readings can be large; an effect the other way counts as inactive or inconclusive.

O=C(O)C1C2C=CC(C2)C1C(=O)NCCc1ccncc1 (stereo unspecified)	POLB inh 50.1µM, POLH inh inconclusive
COc1ccccc1-n1c(SCC(=O)Nc2ccccc2C)nc(O)cc1=O	Pol iota inh 56.2µM (no result: PI5P4K alpha inh)
CC(=O)Nc1ccc(S(=O)(=O)Nc2ccc(S(=O)(=O)Nc3nccs3)cc2)cc1	none
COc1ccc(C2=C(C)C(N3CCN(C(=O)c4ccco4)CC3)=NS2(=O)=O)cc1	Pol iota inh inconclusive, POLB inh 50µM
COc1ccc(NC2CCCN(C(=O)CCC(=O)c3ccc(F)cc3)C2)cc1 (stereo unspecified)	none
O=C1OCCC1Sc1nc2ccccc2c(=O)n1Cc1ccc(F)cc1 (stereo unspecified)	Pol iota inh inconclusive, POLB inh 25µM, POLH inh inconclusive
Oc1ccc(-c2csc(Nc3ccccn3)n2)cc1O	Pol kappa inh inconclusive, Pol iota inh inconclusive, POLB inh 7.9µM, PI5P4K alpha inh inconclusive, POLH inh 18µM
COc1ccccc1N1C(=O)C=C(Sc2nc(C)cc(C)n2)C1=O	WRN inhibitor inconclusive, PI5P4K alpha inh -57
Cc1ccc(N2CC(C(=O)Nc3cccnc3)CC2=O)cc1C (stereo unspecified)	none
COc1cc(/C=C2/SC(=S)N(CC3CCCO3)C2=O)ccc1O (stereo unspecified)	WRN inhibitor 79.4µM, Pol iota inh inconclusive, POLB inh inconclusive, POLH inh inconclusive
Cc1ccc(-n2c(-c3cc(-c4ccco4)[nH]n3)n[nH]c2=S)c(Br)c1	none
O=C1/C(=C\c2ccncc2)SC(=S)N1C1CCCCC1	POLB inh 79µM
N#CCC(=O)Nc1ccc(C(=O)OCC(=O)Nc2ccc3ccccc3c2)cc1	PI5P4K alpha inh -51, POLH inh inconclusive (no result: POLB inh)
O=C(O)c1cccc2c1C(=O)c1ccc(-c3ccc(F)cc3OCc3ccccc3)cc1S2(=O)=O	Pol iota inh inconclusive, POLH inh 79µM (no result: POLB inh)
Cn1c(=O)c2[nH]c(NCCCN3CCOCC3)nc2n(C)c1=O	POLB inh 89µM
CN(C)CCNC(=O)c1cccc2ccc(-c3ccc(-c4ccccc4)cc3)nc12	PI5P4K alpha inh inconclusive (no result: POLB inh)
COc1ccc(-n2c(=O)c3ccccc3c3ccccc3c2=O)cc1	WRN inhibitor inconclusive
Cc1ccc(NC(=O)CSc2nc3nccnc3c(=O)n2CCc2c[nH]c3ccccc23)c(C)c1	none (no result: WRN inhibitor, PI5P4K alpha inh)
CN(C(=O)c1cc2c(=O)n3ccccc3nc2n1C)C1CCCCC1	none
Cc1ccc2oc(-c3ccc(NC(=O)COc4ccccc4)cc3O)nc2c1	Pol iota inh 89.1µM (no result: WRN inhibitor, POLB inh, PI5P4K alpha inh, POLH inh)
COc1cc(C)c(CN2CCC(n3nccc3NC(=O)C3CC3)CC2)cc1C	POLB inh inconclusive
CCOC(=O)c1c(NC(=O)COC(=O)c2ccc(NC(=O)CC#N)cc2)sc(C(=O)NC)c1C	WRN inhibitor inconclusive, Pol kappa inh inconclusive, Pol iota inh inconclusive, PI5P4K alpha inh inconclusive, POLH inh 10µM (no result: POLB inh)
Cc1ccc(-c2c(C#N)c(N)nc3c2CCCCC3)o1	none (no result: PI5P4K alpha inh)
COC(=O)N/N=C/c1ccc([N+](=O)[O-])o1	Pol iota inh 56µM, POLB inh inconclusive
CCCC[C@@H](C)/C=C(C)/C=C(\C)C(=O)NC1=C[C@@](O)(/C=C/C=C/C=C/C(=O)NC2=C(O)CCC2=O)[C@@H]2O[C@@H]2C1=O	Pol kappa inh 27µM (no result: WRN inhibitor, Pol iota inh, POLB inh, PI5P4K alpha inh, POLH inh)
COc1ccc(NC(=O)COc2ccccc2C(=O)Nc2ccccc2)cc1	none (no result: WRN inhibitor, POLB inh, PI5P4K alpha inh, POLH inh)
C/C=C(\C)C(=O)OC1CC(C)(C)C[C@H]2C3=CC[C@@H]4[C@@]5(C)CCC(O[C@@H]6O[C@@H](C(=O)O)[C@@H](O)C(O[C@@H]7OC[C@H](O)[C@@H](O)[C@@H]7O[C@@H]7OC(CO)C(O)[C@@H](O)[C@@H]7O)C6O[C@@H]6OC(CO)C(O)C(O)C6O)[C@@](C)(CO)[C@@H]5CC[C@]4(C)[C@]3(C)CC(O)[C@@]12CO (stereo partly specified)	Pol iota inh 13µM, PI5P4K alpha inh inconclusive, POLH inh inconclusive (no result: POLB inh)
O=C1NC(c2ccccc2Br)=N/C1=C\c1ccco1	Pol kappa inh 79.4µM, Pol iota inh inconclusive, POLB inh inconclusive
Cc1cccnc1NC(=O)c1ccc(COc2ccccc2)o1	Pol iota inh inconclusive
Cc1coc2c1c(C)cc1oc(=O)c(CC(=O)NCc3ccc(Cl)cc3)c(C)c12	none (no result: WRN inhibitor, PI5P4K alpha inh)
O=C(Nc1nc(-c2cccs2)cs1)C1CC(=O)N(c2ccc3c(c2)OCCO3)C1 (stereo unspecified)	none (no result: WRN inhibitor, POLB inh, PI5P4K alpha inh, POLH inh)
NC(CSC(c1ccccc1)(c1ccccc1)c1ccc2c(c1)OCO2)C(=O)O (stereo unspecified)	PI5P4K alpha inh inconclusive, POLH inh 35µM (no result: Pol kappa inh, Pol iota inh, POLB inh)

Compound activity as filed in PubChem BioAssay.
